Data: PubChem BioAssay (NCI)
This is part of a sample that, as a whole, favours compounds with a hit. Of some 83,000 tested, about 20% had one in any assay.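 A percent growth of 40 corresponds to 60% growth inhibition; 0 means no net growth; -100 means all cells died. Active threshold: below 10.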 A number with no mark means an inactive call. The source made the active and inactive calls.

The compounds below were run on MALME-3M melanoma (assay: NCI-60 one-dose screen, 48 h (100 = growth as untreated, 0 = no growth, -100 = all killed)). Conditions: 10 µM unless noted.

| Structure (SMILES) | growth |
| --- | --- |
| Clc1cccc(Cl)c1Nc1ccc2nnc(-c3ccncc3)n2n1 | 98.2% |
| CC(C)(C)[Si](C)(C)OC1[C@@H](CNC(=O)NC(=O)CCl)O[C@@H](n2cnc3c(N)ncnc32)[C@H]1O[Si](C)(C)C(C)(C)C (some centres not stated) | -67.3% (active) |
| CC(=O)Nc1ccc(Sc2ccc([N+](=O)[O-])o2)cc1 | -16.5% (active) |
| CC(C)(C)[Si](C)(C)OC1[C@@H](COC(=O)NC(=O)CCl)O[C@@H](n2cnc3c(N)ncnc32)[C@H]1O[Si](C)(C)C(C)(C)C (some centres not stated) | -57% (active) |
| COc1ncnc2c1ncn2C/C(Br)=C(\Br)CCl | -6.59% (active) |
| O=C1c2ccccc2C(=O)c2c(Nc3ccc(CCO)cc3)ccc(O)c21 | 77.2% |
| COc1ccccc1CNCCCCCCCCCCCCN1C(=O)c2ccc3c4c(ccc(c24)C1=O)C(=O)N(CCCCCCCCCCCCNCc1ccccc1OC)C3=O | 97.6% |
| O=c1[nH]c(-c2ccccn2)nc2sc3c(c12)CCCCCC3 | 61.9% |
| CC(C)OC1=C(Cl)C(=O)c2ccccc2C1=O | 111% |
| CCCCCn1c(=N)n(CC(O)COc2cccc(C)c2)c2ccccc21 (configuration not stated) | -6.7% (active) |
| CC1SC(c2cccc(Oc3ccccc3)c2)N(CCc2cccs2)C1=O (configuration not stated) | -72.7% (active) |
| CC(C)(C)[Si](C)(C)OC1[C@@H](COC(N)=O)O[C@@H](n2cnc3c(N)ncnc32)[C@H]1O[Si](C)(C)C(C)(C)C (some centres not stated) | 111% |
| COc1ccc(-c2csc3c2-n2cccc2C3=O)cc1O | 66.2% |
| O=c1[nH]c(-c2ccncc2)nc2sc3c(c12)CCCCCC3 | 64% |
| COc1ccc(-n2c(SCc3cc(OC)c(OC)c(OC)c3)nc3ccc(C)cc3c2=O)c(OC)c1 | 25.5% |
| Fc1ccccc1Nc1ccc2nnc(-c3ccncc3)n2n1 | 103% |
| CC(C)(C)[Si](C)(C)OC1[C@@H](O[Si](C)(C)C(C)(C)C)[C@@H](CNC(=O)NC(=O)C(F)(F)F)O[C@H]1n1cnc2c(NC(=O)Nc3ccccc3)ncnc21 (some centres not stated) | 74.8% |

| Structure (SMILES) | growth |
| --- | --- |
| Cc1ccc(N=c2nc3sc4c(C)ccc(C)c4n3c(N)c2C#N)cc1 | 125% |
| COCCOC1=C(Cl)C(=O)c2ccccc2C1=O | 96.4% |
| CCOC(=O)C1=C(C)N2C(=NC3=C(CCCC/C3=C\c3ccccc3)C2c2ccccc2)S1 (configuration not stated) | 86.7% |
| CC(=O)Nc1ccccc1-c1n[nH]c(=O)[nH]c1=O | 89.6% |
| O=c1c2c(=NCCN3CCCC3)cc3c(=O)n(CCCN4CCOCC4)c(=O)c4ccc(c(O)n1CCCN1CCOCC1)c2c4-3 | -70.7% (active) |
| COc1ccccc1-n1c(SCc2cc(OC)c(OC)c(OC)c2)nc2ccc(Cl)cc2c1=O | 33% |
| Nc1c(Br)cc(Br)cc1-c1n[nH]c(=O)[nH]c1=O | 98.4% |
| O=C1C(OCCOc2ccccc2)=C(OCCOc2ccccc2)C(=O)c2ccccc21 | 54.7% |
| O=c1nc(NO)[nH]c(=O)n1Cc1ccccc1 | 100% |
| COc1ccc(-c2nc3sc(C)nn3c2-c2nc3cc(C)c(C)cc3[nH]2)cc1 | 88.3% |
| Cc1ccc2nc(NC(=O)CSC(=S)N3CCN(C)CC3)sc2c1 | 108% |
| CC[Si](CC)(CC)OC1[C@@H](O[Si](CC)(CC)CC)[C@@H](CNC(=O)NC)O[C@H]1n1cnc2c(NC(=O)Nc3ccccc3)ncnc21 (some centres not stated) | 63.2% |
| COc1ccc(C2SC(C)C(=O)N2CCc2cccs2)cc1OC (configuration not stated) | 119% |
| Cc1cc(=O)[nH]n1-c1cc(Cl)ccc1N | 108% |
| c1ccc2cc(Cn3c(-c4ccc5ccccc5c4)[n+](Cc4ccc5ccccc5c4)c4ccccc43)ccc2c1 | -58% (active) |
| COc1cc2nc(SCc3cc(OC)c(OC)c(OC)c3)n(-c3ccccc3OC)c(=O)c2cc1OC | 63% |

What follows are compounds tested on MDA-MB-231 breast in the same assay as above. Conditions: 10 µM unless noted.

| Structure (SMILES) | growth |
| --- | --- |
| Clc1cccc(Cl)c1Nc1ccc2nnc(-c3ccncc3)n2n1 | 114% |
| CC(C)(C)[Si](C)(C)OC1[C@@H](CNC(=O)NC(=O)CCl)O[C@@H](n2cnc3c(N)ncnc32)[C@H]1O[Si](C)(C)C(C)(C)C (some centres not stated) | -76.8% (active) |
| CC(=O)Nc1ccc(Sc2ccc([N+](=O)[O-])o2)cc1 | 58.6% |
| CC(C)(C)[Si](C)(C)OC1[C@@H](COC(=O)NC(=O)CCl)O[C@@H](n2cnc3c(N)ncnc32)[C@H]1O[Si](C)(C)C(C)(C)C (some centres not stated) | 35.7% |
| COc1ncnc2c1ncn2C/C(Br)=C(\Br)CCl | 41.8% |
| O=C1c2ccccc2C(=O)c2c(Nc3ccc(CCO)cc3)ccc(O)c21 | 56.4% |
| COc1ccccc1CNCCCCCCCCCCCCN1C(=O)c2ccc3c4c(ccc(c24)C1=O)C(=O)N(CCCCCCCCCCCCNCc1ccccc1OC)C3=O | 64.1% |
| CC(=O)c1cc(C)c(OC(=O)c2ccccc2)c(C)c1 | 94.6% |
| COC(=O)/C=C1/CCC2C3CCC4=CC(=O)C(Br)CC4(C)C3C(=O)CC12C (configuration not stated) | 78% |
| O=c1[nH]c(-c2ccccn2)nc2sc3c(c12)CCCCCC3 | 49.3% |
| CC(C)OC1=C(Cl)C(=O)c2ccccc2C1=O | 85.6% |
| CCCCCn1c(=N)n(CC(O)COc2cccc(C)c2)c2ccccc21 (configuration not stated) | 22.8% |
| CC1SC(c2cccc(Oc3ccccc3)c2)N(CCc2cccs2)C1=O (configuration not stated) | -47.5% (active) |
| CC(C)(C)[Si](C)(C)OC1[C@@H](COC(N)=O)O[C@@H](n2cnc3c(N)ncnc32)[C@H]1O[Si](C)(C)C(C)(C)C (some centres not stated) | 100% |
| COc1ccc(-c2csc3c2-n2cccc2C3=O)cc1O | 13.2% |
| O=c1[nH]c(-c2ccncc2)nc2sc3c(c12)CCCCCC3 | 62.1% |
| COc1ccc(-n2c(SCc3cc(OC)c(OC)c(OC)c3)nc3ccc(C)cc3c2=O)c(OC)c1 | 44.8% |
| O=C1NC(=O)C(CSc2ccccc2)(c2ccccc2)N1 (configuration not stated) | 104% |
| Fc1ccccc1Nc1ccc2nnc(-c3ccncc3)n2n1 | 101% |
| CC(C)(C)[Si](C)(C)OC1[C@@H](O[Si](C)(C)C(C)(C)C)[C@@H](CNC(=O)NC(=O)C(F)(F)F)O[C@H]1n1cnc2c(NC(=O)Nc3ccccc3)ncnc21 (some centres not stated) | 82.7% |

| Structure (SMILES) | growth |
| --- | --- |
| Cc1ccc(N=c2nc3sc4c(C)ccc(C)c4n3c(N)c2C#N)cc1 | 93.9% |
| COCCOC1=C(Cl)C(=O)c2ccccc2C1=O | 34.8% |
| CCOC(=O)C1=C(C)N2C(=NC3=C(CCCC/C3=C\c3ccccc3)C2c2ccccc2)S1 (configuration not stated) | 107% |
| CCN1CCN(C(=S)SCC(=O)Nc2nc3ccc(OC)cc3s2)CC1 | 98% |
| Oc1ccccc1/C=N/Nc1nc2ccccc2s1 | 37.7% |
| CC(=O)Nc1ccccc1-c1n[nH]c(=O)[nH]c1=O | 104% |
| Oc1ccc2ccccc2c1C1NN=C(c2ccccc2)S1 (configuration not stated) | 38.7% |
| O=c1c2c(=NCCN3CCCC3)cc3c(=O)n(CCCN4CCOCC4)c(=O)c4ccc(c(O)n1CCCN1CCOCC1)c2c4-3 | -24.5% (active) |
| COc1ccccc1-n1c(SCc2cc(OC)c(OC)c(OC)c2)nc2ccc(Cl)cc2c1=O | 55.7% |
| Nc1c(Br)cc(Br)cc1-c1n[nH]c(=O)[nH]c1=O | 87.4% |
| O=C1C(OCCOc2ccccc2)=C(OCCOc2ccccc2)C(=O)c2ccccc21 | 70.5% |
| O=c1nc(NO)[nH]c(=O)n1Cc1ccccc1 | 123% |
| COc1ccc(-c2nc3sc(C)nn3c2-c2nc3cc(C)c(C)cc3[nH]2)cc1 | 99.6% |
| Cc1ccc2nc(NC(=O)CSC(=S)N3CCN(C)CC3)sc2c1 | 110% |
| CC[Si](CC)(CC)OC1[C@@H](O[Si](CC)(CC)CC)[C@@H](CNC(=O)NC)O[C@H]1n1cnc2c(NC(=O)Nc3ccccc3)ncnc21 (some centres not stated) | 97.4% |
| COc1ccc(C2SC(C)C(=O)N2CCc2cccs2)cc1OC (configuration not stated) | 73.2% |
| Cc1cc(=O)[nH]n1-c1cc(Cl)ccc1N | 124% |
| c1ccc2cc(Cn3c(-c4ccc5ccccc5c4)[n+](Cc4ccc5ccccc5c4)c4ccccc43)ccc2c1 | -72.9% (active) |
| COc1cc2nc(SCc3cc(OC)c(OC)c(OC)c3)n(-c3ccccc3OC)c(=O)c2cc1OC | 77.5% |
